# Assay outcomes deposited in PubChem by National Center for Advancing Translational Sciences (NCATS).
# NPC1 promoter act: NPC1 promoter activation. 320,000 compounds, 2.4% hits. Potency, µM (titrated, usually from 9.22 µM), without a hit: at the top dose activation, most hits filed as activators. Huh7 NPC1 promoter luciferase reporter, 24 h. AID 485313; also: % of control where 0% means no effect; nearly all actives have a fitted effect of over 60% in size
#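 Compounds in DMSO were transferred onto Huh7 NPC1-luciferase reporter cells pre-incubated 2 h; after 24 h at 37 °C, Amplite reagent was dispensed and luminescence recorded 10 min later.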
# FLuc counter: inhibits or activates purified firefly luciferase, miR-21 counter-screen; purified FLuc, Km substrates, luminescence inhibition; Potency, µM (titrated, usually from 57.5 µM), inactives show at the top dose activity change, negative = inhibition, usual class: inhibitors; 360,000 compounds, 6.9% hits; AID 588342;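 also: plate controls were vehicle for no effect and reference inhibitor for full effect; nearly all actives have a fitted effect of over 55% in size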
# Target sequence (P08659 whole entry, looked up): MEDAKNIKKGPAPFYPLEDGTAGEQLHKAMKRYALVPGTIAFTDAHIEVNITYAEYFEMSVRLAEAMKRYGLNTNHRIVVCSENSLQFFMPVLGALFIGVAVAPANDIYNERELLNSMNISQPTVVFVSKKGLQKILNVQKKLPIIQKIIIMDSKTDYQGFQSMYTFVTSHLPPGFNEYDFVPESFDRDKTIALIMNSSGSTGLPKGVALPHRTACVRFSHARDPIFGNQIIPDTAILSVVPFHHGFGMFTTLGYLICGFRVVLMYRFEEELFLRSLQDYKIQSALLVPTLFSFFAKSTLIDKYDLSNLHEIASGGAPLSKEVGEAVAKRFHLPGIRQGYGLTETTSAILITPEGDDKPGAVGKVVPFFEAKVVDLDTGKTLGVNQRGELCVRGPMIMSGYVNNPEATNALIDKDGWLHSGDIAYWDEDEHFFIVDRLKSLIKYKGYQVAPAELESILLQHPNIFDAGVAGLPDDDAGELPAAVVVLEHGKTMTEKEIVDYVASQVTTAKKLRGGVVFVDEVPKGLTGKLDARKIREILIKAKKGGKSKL
#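 Biochemical qHTS of compounds, final roughly 60 µM downward over six points, against 10 nM purified firefly luciferase using Km concentrations of substrates (10 uM D-luciferin, 10 uM ATP) in Tris acetate pH 7.5 buffer; luminescence output.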
# Rab9 prom act: Rab9 promoter activation; Huh7 Rab9 promoter-luciferase reporter, luminescence, 24 h; Potency, µM (highest dose often 9.22 µM), without a hit: at the highest dose activation, negative = inhibition, usual class: activators; 320,000 compounds, 2.8% hits; AID 485297; also: % of control where 0% means no effect; nearly all actives have a fitted effect of over 60% in size
#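 Measured in stably transfected Huh7 cells bearing a Rab9 promoter–luciferase construct: 24 h compound treatment at 37 °C, followed by luminescence detection.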
# ELG1 DNA repair: ELG1-dependent DNA repair inhibition; HEK293T ELG1-luciferase reporter, luminescence, 16 h; DNA damage induced by 5-fluorouridine; Potency, µM (doses to about 46.1 µM), without a hit: at the top dose activity change, negative = inhibition, usual class: inhibitors; 330,000 compounds, 2.3% hits; AID 504467; also: % is scaled to controls: 0 for no effect and ±100 for the full control effect; nearly all actives have a fitted effect of over 55% in size
#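 Luminescence from the luciferase reporter, measured 30 min after ONE-Glo reagent at room temperature, was the read-out. Beforehand, 2,000 cells per well were exposed for 16 hr at 37 °C to 5-fluorouridine together with compound or vehicle.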
# ELG1 genotoxic: genotoxicity induction in ELG1-luciferase HEK293T cells; HEK293T ELG1-luciferase reporter, luminescence, 16 h; Potency, µM (doses to about 46 µM), for the others: top-dose activity change, positive = activation, hits mostly activators; 330,000 compounds, 1.3% hits; AID 504466; also: % of control where 0% means no effect; nearly all actives have a fitted effect of over 60% in size
#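 Step 1: seed 2,000 HEK293T ELG1-luciferase cells per well. Step 2: add compound or DMSO, incubate 16 hr at 37 °C. Step 3: ONE-Glo, 30 min at room temperature, read luminescence.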
# SMN2 splice enh: increases expression of the SMN2 splice variant | 210,000 compounds, 2.8% hits | Potency, µM (series often up to 46.1 µM), for the others: at the top dose activity change, positive = activation, hits mostly activators | HEK293 SMN2-luciferase splicing reporter, luminescence, 30-36 h; also: % of control where 0% means no effect; nearly all actives have a fitted effect of over 55% in size
#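 HEK293 cells carry an SMN2 minigene-luciferase reporter in which exon 7 inclusion puts luciferase in frame. Cells were seeded at 2000 cells/well, attached for 10-12 hours, then exposed to compounds for 30-36 hours at 37C before ONE-Glo luminescence.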
# An asterisk follows results filed as active; ? = inconclusive; . = not tested or not shown; [ ] = dose if it differs, or a comment. A selection: hits, their analogues and other compounds. The true share with any hit is near 9.2%. Calls follow the shape of the dose curve; as a rule, active = well fitted curve in the direction sought with a large enough effect; inconclusive = small, poorly fitted or top-dose-only effect, or another doubt; inactive = no such curve, though single readings can be large; an effect the other way counts as inactive or inconclusive. Potency is read from the fitted curve at half-maximal effect.
SMILES,NPC1 promoter act,FLuc counter,Rab9 prom act,ELG1 DNA repair,ELG1 genotoxic,SMN2 splice enh
CC(C)(C)c1ccc(OCc2nnc(-c3ccccc3)o2)cc1,.,?,.,.,.,-1%
O=C(Nc1ccccn1)c1onc2c1CCCC2,0.35µM*,0.76µM*,0.4µM*,?,?,0.71µM*
COc1ccc(-c2nnc(-c3cc4ccccc4oc3=O)o2)cc1,2%,-1%,24%,?,16%,?
O=C(NCC(=O)N(c1cccnc1)C(C(=O)NC1CCCC1)c1cccs1)c1cccs1 (stereo not given),-3%,6%,1%,8%,3%,2%
C[C@H](CO)N1C[C@H](C)[C@@H](CN(C)C(=O)Nc2ccc(C(F)(F)F)cc2)Oc2c(NC(=O)Nc3ccc(C(F)(F)F)cc3)cccc2C1=O,.,.,.,16µM*,-7%,.
CN(C)c1ccc(C(=O)/C=C/c2ccco2)cc1,3.2µM*,0.38µM*,2.8µM*,?,?,13µM*
CN(C)S(=O)(=O)Nc1ccc2c(c1)Cc1ccccc1-2,16%,27µM*,24%,0%,?,?
Cc1cccc(NC(=O)Nc2ccc([N+](=O)[O-])cc2)n1,?,2%,2.2µM*,?,9%,23%
CC1CC1C(=O)Nc1nc2ccc(S(C)(=O)=O)cc2s1 (stereo not given),12%,-21%,18%,26%,10%,.
Cc1ncoc1C(=O)Nc1ncc([N+](=O)[O-])s1,0.71µM*,6.7µM*,0.32µM*,?,?,4.5µM*
CCOC(=O)c1csc(NC(=O)Nc2cccc(Cl)c2)n1,1%,-2%,-1%,5%,1%,-17%
O=C(Cc1ccccc1[N+](=O)[O-])NCc1ccccc1Cl,3.5µM*,7.6µM*,2.8µM*,?,?,?
Cc1ccc(-n2ncc3c(NC4CCCCC4)ncnc32)cc1C,.,0.6µM*,.,.,.,.
NC(N)=N/N=C/c1ccc(OCc2ccccc2)cc1,24%,?,11%,?,1%,.
Cc1ccc(Cl)cc1-n1c(=O)c2sc3ccccc3c2n(CC(=O)NC2CCCC2)c1=O,.,4%,.,.,.,1%
Cc1ccccc1CN1CCN(C(=O)c2cc(-c3ccncc3)nc3ccccc23)CC1,4%,-9%,3%,9%,16%,.
O=C(c1cnc(N2CCN(c3ccccn3)CC2)c2ccccc12)N1CCN(c2cccc(Cl)c2)CC1,-27%,-8%,-26%,4.6µM*,-20%,-81%
COc1ccc(-c2nc3ccc(NS(C)(=O)=O)cc3o2)cc1,.,2.7µM*,.,.,.,.
COC(=O)C/C=N/N=C1/NC(=O)/C(=C/C(=O)O)S1,-1%,3%,-6%,2%,-1%,.
Cc1cccc(C)c1NC(=O)CN1CCN(C(=O)c2ccc(OCc3cn4ccccc4n3)cc2)CC1,.,.,.,?,-1%,.
O=C(/C=C/c1ccc(Cl)cc1)Nc1nccs1,0.63µM*,1.3µM*,0.32µM*,?,?,4µM*
C=CCOc1c(OC)cc(/C=N/Nc2cccc(C(=O)O)c2)c(Br)c1Br,2.5µM*,?,3.2µM*,?,?,14µM*
Cc1cc(C(=O)NC2CCC(O)CC2)c(C)o1 (stereo not given),.,.,.,?,2%,.
CC(=O)N(C)c1ccc(NC(=O)Nc2ccc(C)cc2)cc1,29%,24µM*,?,?,?,?
Cc1ccc(/C=C2\SC(N3CCCCC3)=NC2=O)cc1,30%,19µM*,?,?,12%,.
Cc1ccc(C)c(S(=O)(=O)NCC(=O)Nc2ccc3c(c2)OCO3)c1,0%,0%,0%,-16%,1%,.
